These results are taken from ChEMBL document CHEMBL3988442, “University of Dundee, Small-Polar-MMV Screening Library” (2021).

Parameters in all cases: scale not given: direction of the effect not stated beside the values
Test [1] concerns the target Protein translocase subunit SecA (Escherichia coli (strain K12)) (UniProt P10408). The test is described as follows: Assay to Identify E. coli SecA ATPase Inhibitors. The test is classed as functional. The following applies: 30 µM.
Test [2] concerns the target T1, Ubiquitin-activating enzyme e1, putative (Leishmania donovani (strain BPK282A1)) (UniProt E9BSI1).
T1 sequence (whole entry): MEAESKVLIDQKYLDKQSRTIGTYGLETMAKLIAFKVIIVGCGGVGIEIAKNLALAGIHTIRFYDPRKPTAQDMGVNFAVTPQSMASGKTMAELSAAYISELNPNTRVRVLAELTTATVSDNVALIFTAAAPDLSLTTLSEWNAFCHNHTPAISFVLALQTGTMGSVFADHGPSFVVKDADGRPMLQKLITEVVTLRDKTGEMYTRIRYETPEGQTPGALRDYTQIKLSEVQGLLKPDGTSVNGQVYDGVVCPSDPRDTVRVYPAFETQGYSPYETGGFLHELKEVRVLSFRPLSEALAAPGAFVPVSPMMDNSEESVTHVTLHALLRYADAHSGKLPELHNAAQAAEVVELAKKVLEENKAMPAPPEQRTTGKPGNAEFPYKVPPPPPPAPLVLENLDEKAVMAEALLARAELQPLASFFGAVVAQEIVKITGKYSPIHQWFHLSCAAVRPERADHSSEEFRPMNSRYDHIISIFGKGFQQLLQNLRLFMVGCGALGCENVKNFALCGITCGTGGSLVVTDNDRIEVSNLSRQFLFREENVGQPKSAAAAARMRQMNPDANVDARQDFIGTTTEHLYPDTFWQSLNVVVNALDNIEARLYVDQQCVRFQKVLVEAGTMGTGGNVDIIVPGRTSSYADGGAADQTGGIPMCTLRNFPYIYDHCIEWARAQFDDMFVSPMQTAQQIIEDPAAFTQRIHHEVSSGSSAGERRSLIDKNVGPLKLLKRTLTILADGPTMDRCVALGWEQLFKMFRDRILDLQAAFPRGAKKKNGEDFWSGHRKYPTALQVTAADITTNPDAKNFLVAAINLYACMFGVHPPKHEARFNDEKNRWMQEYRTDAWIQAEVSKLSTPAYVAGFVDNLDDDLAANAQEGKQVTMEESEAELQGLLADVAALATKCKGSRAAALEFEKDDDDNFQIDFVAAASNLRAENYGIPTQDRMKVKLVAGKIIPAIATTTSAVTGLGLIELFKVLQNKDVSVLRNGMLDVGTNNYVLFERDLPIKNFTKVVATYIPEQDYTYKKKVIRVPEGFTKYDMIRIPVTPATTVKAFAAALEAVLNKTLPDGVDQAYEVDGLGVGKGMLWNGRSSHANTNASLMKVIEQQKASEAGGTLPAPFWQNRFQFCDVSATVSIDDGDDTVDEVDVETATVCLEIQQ
Description: Leishmania donovani Ubiquitin Activating Enzyme (LdE1). In kind it is functional. To be noted: 30 µM.

Test [3] concerns the target AMP-activated protein kinase, AMPK (Homo sapiens) (UniProt P54646+O43741+P54619+Q9UGJ0+Q9Y478+Q13131+Q9UGI9). Description: AMP-dependent Kinase enzyme assay. An in vitro enzyme assay that detects ADP turnover that is directly proportional to AMPK activity. This uses naive AMPK that is activated during the assay with MK-8722. The test is classed as functional. The following applies: 30 µM.

Test [4] has as its target Sialic acid-binding Ig-like lectin 9 (Homo sapiens) (UniProt Q9Y336). Description: Hs-Siglec9 ALPHAscreen SOP 20170721. To be noted: 10 µM. Background: In Alpha technology, singlet oxygen from a donor bead excites a nearby acceptor bead.
A further test concerns Trypanosoma cruzi. Description: Trypanosoma cruzi phosphomannomutase and mannose-1-phosphate guanylyltransferase assay. To be noted: 10 µM. In kind it is functional.
In test [5] the target is T2, Arginase-2, mitochondrial (Homo sapiens) (UniProt P78540).
T2 sequence (whole entry): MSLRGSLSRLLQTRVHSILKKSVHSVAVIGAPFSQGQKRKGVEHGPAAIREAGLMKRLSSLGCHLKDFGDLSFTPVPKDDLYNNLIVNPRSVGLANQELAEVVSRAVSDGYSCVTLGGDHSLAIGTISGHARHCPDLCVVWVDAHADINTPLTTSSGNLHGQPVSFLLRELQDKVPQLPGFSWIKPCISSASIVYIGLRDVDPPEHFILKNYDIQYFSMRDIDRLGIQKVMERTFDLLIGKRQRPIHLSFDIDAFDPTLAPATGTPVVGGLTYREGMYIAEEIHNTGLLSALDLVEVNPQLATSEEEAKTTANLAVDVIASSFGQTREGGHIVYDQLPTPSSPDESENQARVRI
Description: in vitro enzyme assay to detect the production of urea directly proportional to the activity of Arginase II. Further: in the data most compounds retested in dose-response had high values. In kind it is functional. The following applies: 33.3 µM.

Test [6] has as its target T3, Proteasome subunit beta (Trypanosoma cruzi) (UniProt O96673).
T3 sequence (whole entry): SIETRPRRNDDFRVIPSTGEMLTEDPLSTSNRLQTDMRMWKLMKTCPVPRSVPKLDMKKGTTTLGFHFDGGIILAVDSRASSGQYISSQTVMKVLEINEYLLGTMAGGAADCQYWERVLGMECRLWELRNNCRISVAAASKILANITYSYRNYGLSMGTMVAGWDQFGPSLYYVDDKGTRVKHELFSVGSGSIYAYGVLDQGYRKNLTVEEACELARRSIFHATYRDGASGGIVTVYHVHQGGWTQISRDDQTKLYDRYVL
Description: Trypanosoma cruzi proteasome chymotrypsin-like activity (TcProtChymo) assay. Further: in the data most compounds retested in dose-response had high values. In kind it is functional. To be noted: 9.37 µM.

The next test is filed under the species Homo sapiens. Description: To identify inhibition of the IFN signalling (Jak-Stat) pathway via expression of an eGFP reporter gene under the control of an IFN-stimulated response element (ISRE) containing MxA promoter. The test is classed as functional. The following applies: 30 µM.
The target in test [7] is T4, Tyrosyl-tRNA synthetase, putative (Trypanosoma cruzi (strain CL Brener)) (UniProt Q4DSP6).
T4 sequence (whole entry): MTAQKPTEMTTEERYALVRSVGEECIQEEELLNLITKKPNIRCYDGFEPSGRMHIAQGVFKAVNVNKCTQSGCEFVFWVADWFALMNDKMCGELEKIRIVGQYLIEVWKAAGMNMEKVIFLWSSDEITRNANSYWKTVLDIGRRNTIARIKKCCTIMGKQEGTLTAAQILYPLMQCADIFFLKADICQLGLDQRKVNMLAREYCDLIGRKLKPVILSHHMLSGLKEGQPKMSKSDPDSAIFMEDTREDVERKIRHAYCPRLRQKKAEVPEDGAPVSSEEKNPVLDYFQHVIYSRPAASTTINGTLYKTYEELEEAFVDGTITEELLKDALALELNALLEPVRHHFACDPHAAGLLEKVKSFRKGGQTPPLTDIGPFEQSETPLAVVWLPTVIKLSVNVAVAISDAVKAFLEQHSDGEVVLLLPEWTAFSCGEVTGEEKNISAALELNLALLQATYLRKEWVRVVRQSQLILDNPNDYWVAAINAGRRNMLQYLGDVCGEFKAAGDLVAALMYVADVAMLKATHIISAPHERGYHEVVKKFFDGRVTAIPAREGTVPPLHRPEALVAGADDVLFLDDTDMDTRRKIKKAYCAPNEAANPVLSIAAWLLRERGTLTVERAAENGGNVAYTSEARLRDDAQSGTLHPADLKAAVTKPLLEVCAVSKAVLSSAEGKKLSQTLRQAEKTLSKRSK
Description: Trypanosoma cruzi tyrosyl tRNA synthetase (TcYRS) _High Tyrosine SOP. Further: in the data most compounds retested in dose-response had high values. In kind it is functional. The following applies: 30 µM.

Test [8] has as its target T4, Tyrosyl-tRNA synthetase, putative (Trypanosoma cruzi (strain CL Brener)). Description: Trypanosoma cruzi tyrosyl tRNA synthetase (TcYRS) SOP. To be noted: 30 µM. In kind it is functional.
In test [9] the target is Chromo domain-containing protein 1 (Saccharomyces cerevisiae (strain ATCC 204508 / S288c) (Baker's yeast)) (UniProt P32657). The test is described as follows: ScCHD-1 Enzyme Inhibition Assay. Further: in the data most compounds retested in dose-response had high values. The test is classed as functional. To be noted: 30 µM.

For some assays here: Potency and affinity values are given separately.

Sequence of Chromo domain-containing protein 1 (Saccharomyces cerevisiae (strain ATCC 204508 / S288c) (Baker's yeast)) (P32657 whole entry, the tested form may be a part): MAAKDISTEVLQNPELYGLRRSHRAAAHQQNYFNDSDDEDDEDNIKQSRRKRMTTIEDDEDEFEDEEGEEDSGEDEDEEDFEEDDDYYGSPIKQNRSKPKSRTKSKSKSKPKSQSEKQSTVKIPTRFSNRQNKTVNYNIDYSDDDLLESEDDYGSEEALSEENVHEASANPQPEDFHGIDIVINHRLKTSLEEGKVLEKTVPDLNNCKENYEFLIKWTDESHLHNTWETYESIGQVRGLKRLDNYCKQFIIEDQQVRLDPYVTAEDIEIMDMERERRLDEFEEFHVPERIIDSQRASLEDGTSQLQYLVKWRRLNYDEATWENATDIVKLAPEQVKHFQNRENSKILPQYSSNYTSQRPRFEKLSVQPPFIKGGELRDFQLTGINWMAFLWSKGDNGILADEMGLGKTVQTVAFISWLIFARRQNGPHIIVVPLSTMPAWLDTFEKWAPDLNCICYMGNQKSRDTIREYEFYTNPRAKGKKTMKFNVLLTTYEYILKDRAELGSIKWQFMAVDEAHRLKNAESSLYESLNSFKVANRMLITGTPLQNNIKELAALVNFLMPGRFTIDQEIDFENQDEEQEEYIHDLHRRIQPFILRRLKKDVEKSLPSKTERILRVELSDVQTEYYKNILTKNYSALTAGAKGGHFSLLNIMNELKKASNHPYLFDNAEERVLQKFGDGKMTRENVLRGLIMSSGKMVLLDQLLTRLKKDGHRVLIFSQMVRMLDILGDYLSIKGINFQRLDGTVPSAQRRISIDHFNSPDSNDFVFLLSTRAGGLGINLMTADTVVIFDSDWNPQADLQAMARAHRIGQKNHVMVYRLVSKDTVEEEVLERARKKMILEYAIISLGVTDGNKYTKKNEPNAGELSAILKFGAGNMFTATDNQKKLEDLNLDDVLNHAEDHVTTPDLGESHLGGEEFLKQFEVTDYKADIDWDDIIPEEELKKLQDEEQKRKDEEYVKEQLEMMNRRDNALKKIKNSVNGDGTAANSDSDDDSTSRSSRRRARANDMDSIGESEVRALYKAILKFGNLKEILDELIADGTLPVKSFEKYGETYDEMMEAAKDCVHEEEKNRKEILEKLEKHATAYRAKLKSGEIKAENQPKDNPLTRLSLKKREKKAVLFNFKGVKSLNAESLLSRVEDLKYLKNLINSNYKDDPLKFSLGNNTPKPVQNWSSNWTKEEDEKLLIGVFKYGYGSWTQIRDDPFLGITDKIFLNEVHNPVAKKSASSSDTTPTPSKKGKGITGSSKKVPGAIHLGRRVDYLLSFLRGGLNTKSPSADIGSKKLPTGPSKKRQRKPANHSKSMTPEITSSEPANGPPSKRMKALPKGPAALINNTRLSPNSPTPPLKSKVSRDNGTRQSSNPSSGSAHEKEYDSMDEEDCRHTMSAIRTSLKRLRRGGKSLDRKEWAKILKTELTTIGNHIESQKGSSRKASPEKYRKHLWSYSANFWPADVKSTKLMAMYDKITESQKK
Sequence of Protein translocase subunit SecA (Escherichia coli (strain K12)) (P10408 whole entry): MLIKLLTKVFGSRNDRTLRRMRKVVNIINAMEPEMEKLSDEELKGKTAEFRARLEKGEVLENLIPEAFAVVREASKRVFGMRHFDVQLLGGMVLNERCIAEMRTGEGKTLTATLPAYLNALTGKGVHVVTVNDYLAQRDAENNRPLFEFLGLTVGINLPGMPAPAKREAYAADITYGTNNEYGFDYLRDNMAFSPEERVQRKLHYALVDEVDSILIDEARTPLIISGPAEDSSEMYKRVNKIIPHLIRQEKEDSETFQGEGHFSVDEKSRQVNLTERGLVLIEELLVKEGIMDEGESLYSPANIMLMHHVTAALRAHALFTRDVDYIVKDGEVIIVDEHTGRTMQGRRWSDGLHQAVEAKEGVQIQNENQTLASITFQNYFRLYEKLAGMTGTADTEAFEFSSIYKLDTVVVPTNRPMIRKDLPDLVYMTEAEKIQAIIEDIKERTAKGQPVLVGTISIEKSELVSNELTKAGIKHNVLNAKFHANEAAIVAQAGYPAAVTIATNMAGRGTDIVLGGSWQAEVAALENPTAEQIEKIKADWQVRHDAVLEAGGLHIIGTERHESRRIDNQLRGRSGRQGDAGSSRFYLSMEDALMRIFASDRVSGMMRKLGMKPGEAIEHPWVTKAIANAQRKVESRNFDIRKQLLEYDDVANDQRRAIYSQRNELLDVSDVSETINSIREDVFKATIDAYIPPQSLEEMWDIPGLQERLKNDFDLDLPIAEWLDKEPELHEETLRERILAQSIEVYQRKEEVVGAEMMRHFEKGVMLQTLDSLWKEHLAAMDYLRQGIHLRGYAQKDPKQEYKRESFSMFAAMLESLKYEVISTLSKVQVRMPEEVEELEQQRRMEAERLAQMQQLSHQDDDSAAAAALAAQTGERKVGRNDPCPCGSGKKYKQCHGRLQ
Sequence of Sialic acid-binding Ig-like lectin 9 (Homo sapiens) (Q9Y336 whole entry): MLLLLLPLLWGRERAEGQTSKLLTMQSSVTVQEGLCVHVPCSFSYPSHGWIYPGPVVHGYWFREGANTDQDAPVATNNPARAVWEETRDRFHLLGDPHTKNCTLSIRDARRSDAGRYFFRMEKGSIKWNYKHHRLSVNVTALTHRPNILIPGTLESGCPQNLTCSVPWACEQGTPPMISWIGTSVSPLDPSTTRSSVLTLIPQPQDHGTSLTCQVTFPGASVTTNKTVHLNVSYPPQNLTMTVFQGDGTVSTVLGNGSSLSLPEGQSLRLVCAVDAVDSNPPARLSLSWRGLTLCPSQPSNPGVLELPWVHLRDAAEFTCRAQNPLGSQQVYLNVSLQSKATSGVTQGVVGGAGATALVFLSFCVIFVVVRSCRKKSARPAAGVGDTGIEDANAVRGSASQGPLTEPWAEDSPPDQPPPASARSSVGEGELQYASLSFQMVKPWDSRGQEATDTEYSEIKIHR

Take `CCCNC(=O)Cn1cc(-c2ccccc2)cn1`: the Percent Effect in test [1] is -4.24%; in test [2], 8.86%; in [3] it was 12.1%; in test [4], -0.382%; in the test on Trypanosoma cruzi it was -5.64%; in test [5], -0.645%. The Percent Effect was 4.97% in test [6]; 8.94% in the test filed under Homo sapiens; 2.08% in test [7]; 7.59% in test [8]; -18.4% in [9].

As for `CN1C(=O)C(c2ccccc2)CC12CCN(CCOCCO)CC2` (stereo not given), the Percent Effect in [1] is 1.44%; in test [2] it was 10.7%; in test [3], -6.48%; in [4], 0.314%; with Trypanosoma cruzi, -9.64%; in test [5] it was 3.12%. The Percent Effect is 19.2% in [6]; 15.2% in the test filed under Homo sapiens; 3.83% in test [7]; -8.64% in test [8]; -5.07% in [9].

For `COc1ccccc1CN1CCC2(CC1)CC(Oc1ccccn1)CO2` (stereo not given), the Percent Effect in test [1] was -0.474%; in test [2], 16%; in test [3] it was -2.4%; in test [4], -9.97%; with Trypanosoma cruzi, 2.76%; in [5] it was 132%. Also, the Percent Effect in [6] was 14.9%; in the test filed under Homo sapiens, -3.26%; in [7], 4.25%; in test [8] it was 8.97%; in test [9], -13.9%.

Take `CN1CCOC(CNCc2cccc(OCc3ccccn3)c2)C1` (stereo not given): the Percent Effect in test [1] was -5.11%; in [2] it was 5.06%; in test [3], -8.27%; in test [4], 12.2%; in the test with Trypanosoma cruzi, 3.87%; in [5] it was -1.9%. Besides, the Percent Effect in [6] is -4.18%; in the test listed under Homo sapiens, -5.19%; in test [7], 7.39%; in test [8] it was 11.4%; in [9], -2.11%.

In the case of `COc1cc(C)c(C(C)NC(=O)Nc2nnc(C)s2)cc1OC` (stereo not given), the Percent Effect in [1] is -4.05%; in test [2], 5.41%; in [3], -4.62%; in test [4], 14.6%; with Trypanosoma cruzi it was 7.72%; in test [5], 1.24%. The Percent Effect is 7.64% in test [6]; 11.2% in the test filed under Homo sapiens; 2.15% in [7]; 11.1% in [8]; -3.99% in [9].

For `COc1ccc(NC(=O)C2CCOC2)c(N2CCN(C(C)=O)CC2)n1` (stereo not given), the Percent Effect in test [1] was -2.36%; in [2], 2.7%; in test [3] it was -66.2%; in test [4], 2.08%; in the test on Trypanosoma cruzi, -0.391%; in [5], 2.5%. Moreover, the Percent Effect in test [6] was 19.7%; in the test filed under Homo sapiens, 2.27%; in test [7] it was 8.91%; in test [8], 11%; in [9], -5.79%.

`COCC1CN(C(=O)C2=CCCCC2)Cc2cnn(CC3CC3)c21` (stereo not given): the Percent Effect is -1.86% in test [1]; 13% in [2]; 2.96% in test [3]; 2.46% in [4]; 1.48% in the test on Trypanosoma cruzi; -4.52% in test [5]. Besides, the Percent Effect in test [6] is 10.1%; in the test filed under Homo sapiens, 18%; in [7], 7.41%; in test [8], 16.7%; in [9], -9.46%.

On to `CCc1nnc2n1CCN(Cc1ccc3c(c1)OCCO3)C2`, for which the Percent Effect in test [1] was 0.332%; in test [2] it was 18.9%; in test [3] it was -5.31%; in test [4] it was -8.03%; in the test on Trypanosoma cruzi it was -3.06%; in test [5], 1.29%. Also, the Percent Effect in test [6] is 7.9%; in the test listed under Homo sapiens it was 28.3%; in test [7] it was 2.97%; in [8], 13.4%; in test [9], -0.119%.

Take `Cc1cnn(CCNCC(=O)NCc2ccccc2)c1`: the Percent Effect in test [1] is -0.968%; in [2], 5.26%; in test [3] it was -2.33%; in [4] it was 11.4%; in the test on Trypanosoma cruzi, 2.15%; in test [5], -4.68%. Also, the Percent Effect in test [6] is 0.0846%; in the test listed under Homo sapiens it was -25%; in test [7], 6.4%; in test [8], 6.17%; in test [9], 4.48%.

As for `COc1cc(CN2CC[C@@]3(CCCO3)[C@@H](O)C2)ccc1F`, the Percent Effect in test [1] is -3.6%; in test [2], 14.9%; in [3] it was 6.46%; in [4], -2.68%; in the test with Trypanosoma cruzi, 2.96%; in test [5], 0.696%. The Percent Effect in [6] is 3.74%; in the test filed under Homo sapiens, -18.1%; in test [7], 6.45%; in [8], 16.9%; in [9], -12.2%.
